Dicer inh: blocks human Dicer maturation of pre-miR-21; z-score at 25 µM; actives 6% (n = 47,000); AID 1347074; cat-ELCCA pre-miR-21 Dicer processing, chemiluminescence; hits give high values; in the data active means z-score above about 3, passing the limit was not always enough;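 further: higher signal means more uncleaved substrate so more Dicer inhibition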
Target sequence (Q9UPY3 whole entry, looked up): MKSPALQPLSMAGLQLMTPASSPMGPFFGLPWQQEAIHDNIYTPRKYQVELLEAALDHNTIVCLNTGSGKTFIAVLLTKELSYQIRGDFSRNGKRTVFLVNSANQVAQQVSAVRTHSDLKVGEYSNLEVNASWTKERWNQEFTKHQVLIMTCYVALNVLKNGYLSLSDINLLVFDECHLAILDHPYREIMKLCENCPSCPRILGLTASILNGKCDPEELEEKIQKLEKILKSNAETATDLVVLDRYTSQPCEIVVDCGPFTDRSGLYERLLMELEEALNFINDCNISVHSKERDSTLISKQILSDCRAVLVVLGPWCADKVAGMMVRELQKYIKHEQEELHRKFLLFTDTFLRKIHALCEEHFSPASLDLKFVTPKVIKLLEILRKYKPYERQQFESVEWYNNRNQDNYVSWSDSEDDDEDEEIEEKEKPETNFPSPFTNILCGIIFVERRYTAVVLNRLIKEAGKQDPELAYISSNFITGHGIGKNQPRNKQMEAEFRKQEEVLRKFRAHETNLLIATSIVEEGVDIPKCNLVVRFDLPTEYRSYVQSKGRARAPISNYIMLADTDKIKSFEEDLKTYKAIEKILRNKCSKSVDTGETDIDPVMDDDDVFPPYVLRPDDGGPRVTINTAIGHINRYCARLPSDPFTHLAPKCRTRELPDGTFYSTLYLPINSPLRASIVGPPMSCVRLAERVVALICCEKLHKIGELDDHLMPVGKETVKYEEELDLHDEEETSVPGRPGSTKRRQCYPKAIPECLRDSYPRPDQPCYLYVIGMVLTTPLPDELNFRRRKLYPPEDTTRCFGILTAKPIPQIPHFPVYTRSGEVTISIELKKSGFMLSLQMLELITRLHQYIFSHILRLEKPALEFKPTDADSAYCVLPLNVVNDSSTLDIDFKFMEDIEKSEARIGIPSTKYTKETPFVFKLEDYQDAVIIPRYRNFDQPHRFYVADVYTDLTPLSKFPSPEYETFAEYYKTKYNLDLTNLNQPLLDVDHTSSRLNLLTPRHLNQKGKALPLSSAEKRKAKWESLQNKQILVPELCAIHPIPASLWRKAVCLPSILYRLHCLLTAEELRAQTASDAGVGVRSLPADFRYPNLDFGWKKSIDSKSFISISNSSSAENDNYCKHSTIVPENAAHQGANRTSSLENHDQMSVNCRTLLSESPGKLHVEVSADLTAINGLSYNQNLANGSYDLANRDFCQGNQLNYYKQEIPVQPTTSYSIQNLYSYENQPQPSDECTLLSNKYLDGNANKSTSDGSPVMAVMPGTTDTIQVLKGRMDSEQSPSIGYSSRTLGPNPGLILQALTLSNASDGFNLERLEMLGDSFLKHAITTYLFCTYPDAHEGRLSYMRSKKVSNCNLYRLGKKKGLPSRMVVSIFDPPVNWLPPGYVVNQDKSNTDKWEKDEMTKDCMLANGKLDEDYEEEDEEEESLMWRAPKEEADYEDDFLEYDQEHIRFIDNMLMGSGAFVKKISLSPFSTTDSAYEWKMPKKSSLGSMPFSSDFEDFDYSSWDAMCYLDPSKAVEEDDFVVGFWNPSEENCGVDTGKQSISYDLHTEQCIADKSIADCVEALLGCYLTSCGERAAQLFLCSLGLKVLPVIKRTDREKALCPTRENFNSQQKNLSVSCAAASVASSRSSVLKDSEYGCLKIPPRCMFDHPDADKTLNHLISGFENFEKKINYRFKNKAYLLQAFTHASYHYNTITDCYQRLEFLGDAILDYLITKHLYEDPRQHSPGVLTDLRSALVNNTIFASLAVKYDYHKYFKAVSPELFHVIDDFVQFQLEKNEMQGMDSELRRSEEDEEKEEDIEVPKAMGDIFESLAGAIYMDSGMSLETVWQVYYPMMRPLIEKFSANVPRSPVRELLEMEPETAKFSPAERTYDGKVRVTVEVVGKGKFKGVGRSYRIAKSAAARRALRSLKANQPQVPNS
Of the large screens only hits and unclear results are named; the others gave an inactive call. The full list was thinned out, with hits kept by preference.

CCCCn1c(=O)oc2ccc(C)cc21	Dicer inh 3.6
CCOC(=O)c1sc2sc(C(=O)OCC)c(-c3ccco3)c2c1N	none
c1ccc(C2C3COc4ccccc4C3=NN2c2ccccc2)cc1 (stereo not given)	none
CCOC(=O)c1c(C)oc2ccc(OC)cc12	none
CCCCOC(=O)C1=C(C)NC2=C(C(=O)CC(C)(C)C2)C1c1ccccc1 (stereo not given)	none
O=c1c2ccccc2nc(/C=C/c2ccc(O)cc2)n1Cc1ccccc1	none
O=[N+]([O-])c1cccc(OCNCCCCCCO)c1	none
Cn1nnnc1SCC(=O)Nc1ccccc1C#N	none
Nc1cc(=O)[nH]c2nnc(SCc3cccc(Oc4ccccc4)c3)n12	none
Fc1ccc(C2=CC(c3ccccc3)=NN=C(c3ccccc3)C2)cc1	none
CC1CC1c1ccc(CCC(=O)Nc2ncc(Cc3ccc(F)cc3)s2)o1 (stereo not given)	none
Oc1ccc(F)cc1-c1ccnc2cc(-c3ccc(Cl)cc3)nn12	Dicer inh 4
CN1C(=O)C(O)(CC(=O)c2ccccc2)c2ccccc21 (stereo not given)	none
c1cc(-c2nc3ccccc3o2)cc(-c2nc3ccccc3o2)c1	none
Cc1c2occ(-c3ccc(F)cc3)c2cc2c1oc(=O)c1ccccc12	Dicer inh 4.2
Cc1onc(-c2c(Cl)cccc2Cl)c1C(=O)Oc1cc(C(F)(F)F)nn1C	none
COC(=O)NC(C)(C)C(C)(C)C(=O)O	none
Oc1ccccc1C1=NN2C(C1)c1ccccc1OC2c1ccncc1 (stereo not given)	none
O=C(Cn1c(NCCO)nc2ccccc21)c1cccc2ccccc12	Dicer inh 4.2
CCOC(=O)C1C(=O)C=C(c2ccc3ccccc3c2)CC1c1ccc(F)cc1 (stereo not given)	none
N#CCC(=O)NNC(=O)c1cc([N+](=O)[O-])ccc1N	none
COc1ccccc1Nc1nc(-c2c(C)nc3cc(C)ccn23)cs1	Dicer inh 4.56
CCCc1c(Cc2c(F)cccc2Cl)c(=O)oc2cc(OS(C)(=O)=O)ccc12	none
O=C1SC(Nc2ccccc2F)C(=O)N1c1ccccc1 (stereo not given)	Dicer inh 3.4
O=C(c1ccc(N2CCOCC2)nc1)N1CCN(C(c2ccccc2)c2ccccc2)CC1	none
Nc1cc(=O)n(Cc2ccccc2F)c(=O)n1-c1ccccc1F	none
O=C(c1ccccc1)c1ccccc1N/C=C/c1nnnn1-c1ccc(Cl)cc1	none
CCOC(=O)CN1C(=O)C2CC=C(Cl)CC2C1=O (stereo not given)	Dicer inh 3.1
CCOC(=O)c1c(NC(=O)C2Cc3ccc(C)cc3C(=O)O2)sc(C)c1C (stereo not given)	none
CCCCc1ccc(N2CC(C)Cn3c2nc2c3c(=O)n(CC(=O)O)c(=O)n2C)cc1 (stereo not given)	none
Cc1ccccc1OCc1nc(C#N)c(N2CCC(C)CC2)o1	none
Cc1ccc(N=Cc2c(C)[nH]n(-c3ccc(C)cc3)c2=O)cc1	Dicer inh 4
CC1(C)Cc2nc(N3CCOCC3)c(C#N)cc2CO1	Dicer inh 4.17
COc1nc2c(c(-c3cccs3)c1C#N)Cc1ccccc1-2	none
O=C(CCCSc1nc(-c2ccco2)cc(C(F)(F)F)n1)NCc1ccc(F)cc1	none
CN1C(=O)C(O)(CC(=O)c2ccc3c(c2)OCO3)c2ccccc21 (stereo not given)	none
CCOC(=O)c1c(NC(=O)c2cccs2)sc(C(=O)N2CCCCC2)c1C	none
N#CCC(=O)NNC(=S)Nc1ccc(Cl)c(Cl)c1	none
O=C(Oc1cccc2cccnc12)c1cccs1	none
O=C(Nc1ccccc1)N(Cc1ccccc1)c1cccc2ccccc12	none
COc1ccc(/C(O)=C2/C(=O)C(=O)N(CCCN3CCOCC3)C23C(=O)N(C)c2ccccc23)cc1 (stereo not given)	none
Nc1cccc(-c2nc3ccccc3[nH]2)c1	none
CCn1c(SCC(=O)c2ccccc2)nc2sc3c(c2c1=O)CC(C)(C)OC3	none
CSC(=NCc1ccco1)Nc1ccc(C)cc1C	Dicer inh 4.1
CN1CCN2c3ccccc3Cc3ccccc3C2C1 (stereo not given)	none
COc1ccccc1N1CCN(c2nnc(C)c3ccccc23)CC1	none
O=C(O)CSCC(=O)Nc1cccnc1	Dicer inh 5.6
Oc1ccccc1C1=NN2C(C1)c1cc(Cl)ccc1OC2c1ccncc1 (stereo not given)	none
CCOC(=O)c1c(NC(=O)Cn2nc(C(F)(F)F)c3c2CCC3)sc2c1CCCC2	none
CCn1c(NCc2c(O)ccc3ccccc23)nc2ccccc21	none
NS(=O)(=O)c1ccc(Cl)cc1Sc1ccccc1C(=O)O	none
CCOc1ccc(C2CC(=O)C3=C(C2)NC(C)=C(C(=O)OCCOC)C3c2cccs2)cc1OC (stereo not given)	none
CC(=O)Nc1ccc(S(=O)(=O)Nc2ncccn2)cc1	none
CCC12CN3CC(CC)(CN(C1)C3c1ccccc1)C2=O (stereo not given)	Dicer inh 5.5
Cc1ccc(-n2nnnc2-c2cnc3ccccc3c2-c2ccccc2)cc1	none
CC(O)c1nc2ccccc2n1CC(=O)N(c1ccccc1)C(C)C (stereo not given)	none
CCOC(=O)c1sc2nccnc2c1N	none
COCCNC(=O)c1nn2c(C(F)(F)F)c3c(nc2c1Cl)-c1ccccc1CC3	Dicer inh 4.7
Cc1ccc2c(c1C)NC(=O)CC(c1ccccc1O)=N2	none
CN(C)CCCNC(=O)C(=O)Nc1ccccc1Oc1ccc(Cl)cc1Cl	none
COc1ccc2c(c1)C(C)=CC(C)(C)N2C(=O)CSc1ccccn1	none
Fc1ccccc1Nc1nc(-c2ccccn2)cs1	none
Cc1cc(Oc2nc3c(Cl)cc(Cl)cc3s2)c2cc(F)cc(F)c2n1	none
O=C(CCSc1nc(-c2ccc3c(c2)OCO3)cc(C(F)(F)F)n1)N1CCOCC1	none
COc1ccc(/C(O)=C2/C(=O)C(=O)N(CCN3CCOCC3)C23C(=O)N(C)c2ccccc23)cc1 (stereo not given)	Dicer inh 3.5
COc1ccc(C2c3c(oc4ccccc4c3=O)C(=O)N2c2ccc(C)cn2)cc1OC (stereo not given)	none
CCOC(=O)c1c(C)oc2ccc(OCc3ccc(F)cc3)cc12	none
O=C1CSC(c2ccc3c(c2)OCO3)N1c1ccc(Br)cc1 (stereo not given)	none
Cc1cc(C)nc(NS(=O)(=O)c2ccc(Nc3nc(-c4c(C)nc5ncccn45)cs3)cc2)n1	none
CC(C)(C)C(=O)NNC(=O)c1ccc[nH]1	none
CCC(=O)n1c(=O)n(C(=O)CC)c2ccccc21	none
CC1C/C(=N\Nc2ccc(Br)cc2)c2cc(Cl)ccc2S1 (stereo not given)	Dicer inh 3.2
S=C(N/N=C/c1[nH]ncc1Br)Nc1ccccc1	Dicer inh 4.2
COC(=O)C1=C(C)Nc2nc3ccccc3n2C1c1cccs1 (stereo not given)	none
c1ccc2c(CSc3nnc([C@@H]4CCCN4)o3)cccc2c1	none
CN(C)Cc1c(O)ccc2c(=O)c(-c3ccccc3Cl)c(C(F)(F)F)oc12	none
COc1cc2ccccc2c(=O)c2ccsc12	none
CC(C)(C)Oc1ccc(CC(CO)NC(=O)OCC2c3ccccc3-c3ccccc32)cc1 (stereo not given)	none
OCC(O)Cn1c2ccc(Br)cc2c2cc(Br)cc(Br)c21 (stereo not given)	none
Cc1nc(-c2cc(Cl)cc(Cl)c2)[nH]c(=O)c1Oc1ccc(Cl)cc1	none
CC(=O)c1ccc(NC(=O)CSCC(=O)O)cc1	Dicer inh 4.3
CN(C)/C=C1/C(=O)N(c2ccccc2)N=C1C(C)(C)C	none
COCCOC(=O)c1c(C)oc2ccc(OC)cc12	none
N#CCCn1cccc1CN1CCOCC1	none
COc1ccc(Cc2nnc(Nc3ccc(Cl)cc3Cl)o2)cc1OC	Dicer inh 3.9
COc1cc(C)nc(-n2nc(C)cc2OC)n1	none
Nc1cccc(Cl)c1Oc1ccc(S(=O)(=O)Nc2ccc(F)cc2)cc1	none
Cc1ccc(-c2nc(-c3ccccc3)no2)cc1	none
O=C(Nc1cccc(-c2nc3ncccc3o2)c1)c1ccc([N+](=O)[O-])o1	none
CCOC(=O)c1cnc2cc(C)ccn2c1=O	none
CCCN(CCC)S(=O)(=O)c1ccc(C(=O)Nc2cc(OC)cc(C(F)(F)F)c2)cc1	none
O=C1CC(c2ccc(Cl)cc2)Cc2nc(NCC3CCCO3)ncc21 (stereo not given)	none
CCOC(=O)CSC(=S)Nc1ccc(C)cc1C	none
Cc1ccc(OCC2SCCN2S(=O)(=O)c2cc(Cl)cc(Cl)c2)c([N+](=O)[O-])c1 (stereo not given)	none
COc1ccc(-c2noc(COc3ccccc3Cl)n2)cc1	none
